Laboratory results from PubChem BioAssay AID1259336 (Sattelle Laboratory, UCL Respiratory, Division of Medicine, …, 2017).
The source made the active and inactive calls. Rule as the data show it: active = log2 fold change growth below about -1.8; inactive = the rest.

assay: anthelmintic activity against nematode growth – whole organism, log2 fold change (AID 1259336);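 also: growth scored by imaging after five days at 20 °C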; details: C. elegans growth, anthelmintic screen; hits give low values

log2 fold change growth, inactive:
Nc1ncnc2c1ncn2C[C@@H](O)[C@@H](O)C(=O)O -0.0899
O=C(NCCc1ccn(-c2ccccc2)n1)C1CCCCC1 0.0936
COc1cc(C2=NCCN2)cc2cc(-c3ccc(C4=NCCN4)cc3)oc12 0.303
O=C(C1CCN(c2cc(-n3cccc3)ncn2)CC1)N1CCc2ccccc2C1 -0.11
Cc1ccc2c(c1C)NC(=O)[C@]21NN=C(c2ccccc2)S1 -0.355
COC(=O)c1c(NC(=O)c2cc3ccccc3oc2=O)sc2c1CCN(Cc1ccccc1)C2 -0.125
COc1cccc(NC(=O)c2c(NC(=O)c3cccnc3)sc3c2CCC3)c1 -1.12
CNC(=O)[C@@H]1Cc2ccccc2N1C(=O)Cc1ccc(F)cc1 0.145
O=C(Nc1c(O)cccc1-c1nc2c(C(=O)O)cccc2o1)c1cc(-c2ccccc2)on1 -0.772
Cc1ccccc1C(=O)N1NC(=Nc2ccccc2)SC1(C)C -0.306
COc1ccc(N(CCc2cccc(C)n2)C(=O)C2CCCCC2)cc1 -0.0192
O=C1COCc2ccc(Br)cc2N1Cc1ccc(C(F)(F)F)cc1 -0.402
Cc1cccc(NC(=O)c2cc(S(=O)(=O)N(C)c3ccc(F)cc3)ccc2Cl)n1 -0.21
CO[C@H]1/C=C/O[C@@]2(C)Oc3c(C)c(O)c4c(O)c(c(/C=N/N5CCN(C)CC5)c(O)c4c3C2=O)NC(=O)/C(C)=C\C=C[C@H](C)[C@H](O)[C@@H](C)[C@@H](O)[C@@H](C)[C@H](OC(C)=O)[C@@H]1C 0.729
CCCn1c(CNc2ccccc2O)nc2ccccc21 0.228
CC(C)[C@H](NC(=O)Cc1cccc2ccccc12)C(=O)Nc1cccc(C#N)c1 0.334
Cc1ccccc1CN1CCC(O)(c2ccc(Cl)c(C(F)(F)F)c2)CC1 0.151
c1ccc(Oc2ccc(-c3cc(CN4CCOCC4)[nH]n3)cc2)cc1 0.284
COC(=O)c1ccc(F)cc1NS(=O)(=O)c1cccc(-c2cnn(Cc3ccccc3)c2)c1 -0.413
CC(C)(C)OC(=O)N1CCC(Cn2nc(-c3cnc4ccccc4c3)c3c(N)ncnc32)CC1 -0.248
N=C(N)c1ccc(OCCCCCOc2ccc(C(=N)N)cc2)cc1 0.291
O=C(NCc1cc(Cl)cc(Cl)c1)c1c(C(F)(F)F)nc2ccccn12 -0.11
CCc1cc(=O)n(C)c(S[C@@H](C)C(=O)Nc2ccc(F)cc2)n1 -0.417
COc1ccc(CCN2CCC(NCc3cccc(N(C)C)c3)CC2)cc1 0.27
CC(C)(C)OC(=O)N1CCN(c2nccc(-c3ccc(-c4ccc(Cl)cc4)s3)n2)CC1 0.151
O=C(NC1=NCCS1)c1sc2cc(F)ccc2c1Cl -0.159
c1ccc(Oc2ccc(-c3cncc(-c4ccc5[nH]ccc5c4)n3)cc2)cc1 -1.03
C[C@H]1CS(=O)(=O)CCN1/N=C/c1ccc([N+](=O)[O-])o1 0.236
COc1ccc2nc(C)cc(OCC(=O)NCc3ccccc3)c2c1 0.118
COc1ccc(Oc2ccc([C@@H](C)N(C)c3ncc4c(N)nc(N)nc4n3)cc2)cc1 0.282
Cc1ccc2oc(-c3cc(NC(=O)Cc4ccccc4)ccc3Cl)nc2c1 0.272
Cn1ncc2c(N3CCOCC3)nc(NCCc3c[nH]c4ccccc34)nc21 0.0196
c1csc(-c2cnc3sc(NCC4CCOCC4)nn23)c1 -0.257
c1ccc(Oc2ccc(-c3cc(N4CCNCC4)n[nH]3)cc2)cc1 0.489
O=C(Nc1ccc(N2CCNCC2)nc1)c1oc(-c2ccccc2)nc1C(F)(F)F -0.164
CCc1ccc([C@@H](NCc2nc(N)nc(N(C)C)n2)C(C)C)cc1 0.433
c1ccc(C[C@@H]2CN(c3nccc(Oc4ccc(-n5ccnc5)cc4)n3)CCN2)cc1 0.11
NC(N)=Nc1ccc(-c2ccc(-c3ccc(N=C(N)N)cc3Cl)o2)c(Cl)c1 0.171
